These results are taken from the supplement of paper PMC6555819.

This assay deals with RARb:RXRa (NR concentration 270 nM, RXRa partner concentration 90 nM). Put plainly: PBM binding z-score (relative to random genomic background probes); higher = stronger binding; sequences stand for … in GC…GCGATTGACAGCGTAGAATGAAGG
A digest of the protocol: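 Regression normalization was applied to scanned fluorescence from custom Agilent 4×180K protein-binding microarrays. Before scanning, arrays were incubated 1 h with ligand-free nuclear receptor dimers, and binding was detected with antibodies against each partner (one per run). Binding z-scores use the random background probes as reference.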
Take CCGACTGGGGCATAAGGTTACTATAAGCCAGCCC: the PBM binding z-score was determined as 1.45. CTCGAAAGGTCGGTTGAGGTGAGTACACGGATAA yielded a PBM binding z-score of 3.15. AATACAGGGTCACTATGCCAGAGTAGGTACGAAT registered a PBM binding z-score of 4.01.

For TAGCCTAGGTCAGATCGGGCCTGTATACGCTATA, the PBM binding z-score was 2.8. In the case of TATACAGGGTCAAAGGCCAGGGTACGAATGTCGA it was 4.48; in that of TCTAGTTGGTCACGGAGGTCACACTCGACGGGTA, 3.91; in that of AGTTAAAGTTCACTAGGTAACGTAAGATTCAGCT, 4.51. For the sequence CCTTACGGGTCACTGACAGGTTATACCATTTGGA, the PBM binding z-score came out at 4.14. The same measure for ACCGAAAGGTCGTGAGGTGAGTATACAGAAAGGC: 4. The same measure for CGTCCAAGGTGAAGGTCAGTGAAAGAGACTCGAA: 3.93; for ATCTCTAGGTAGGACTCAGTTCAGTGAAGAACGC: 0.407; for ACTATTAGTTGAGACGACGGCAACCGATAGGTTG: -0.0586.

ATCACTAGGTAAGACTCAGTTCAGTGAAGAACGC showed a PBM binding z-score of 0.143.

Sequence TCATATAGGTAAATGCTAGGTGTAAGTCCGATCT had a PBM binding z-score of 0.377. Consider CTCGAAAGGTCGTGCTCAGGTGGGTATACCAAAC, for which the PBM binding z-score came to 3.9. The sequence AGAATGAGCTTATTAAGATCAGGGAATTGCGGTC came in with a PBM binding z-score of -0.496. In the case of TCTCGGAGGACACGACAGGTCAGAGCTCGACATC it was 2.62; in that of TCTTGTAGATCAGGCAGGTTAAGAAAGCCTGAGT, 0.0689.

Regarding GATACAGGGTCAGCTAGAGGCCAAAGTATGGAAA, the PBM binding z-score worked out at 4.25. The same measure for CCTATTAGTTGACCATAAGGGTAACCGAAGCTCG: 1.06; for ATCTCTAGGTAAAGATAGTTCAGTGGATGCAAAT: 0.718. With CAGCCTAGGTCAGTGCCAGTATAGGAGGAACGTT, the PBM binding z-score stood at 3.17. Take CGAACTAGGTCATTGACAGGACAGAGAATAGTAA: the PBM binding z-score was 3.65. In the case of CGCACGAGGGCATGAGTTGATAGCAAATGCCGAT it was 2.09; in that of ACAGACAGGTGAGTGAAGATAACTCAGCTGGACG, 0.137. In the case of GCGACTGGGGCATCCGCAGGTTACCATAACTTAA it was 0.89. In the case of ACTAGCAGGCCAAGTGTGGGTCACTCAAACAAAG, the PBM binding z-score was 1.79. The same measure for GATACAGGGTCAAGGCGAGAGTACGCGTATTGAT: 4.37.

ACAGACAGGTGAGTAAAGGTAACTCAGCTGGACG returned a PBM binding z-score of 0.798. Sequence ACTAGTTGGTCAGCTGAGGTCACCCACAATTCGG registered a PBM binding z-score of 3.58.

The sequence CCGAGTGGGGCAAGGTTACCATAACGCACAGCCA came in with a PBM binding z-score of 1.4. In the case of CAAACTAGGTCAAGAGGTCAAAATCCGCTTCCCG, the PBM binding z-score is 5.35. In the case of CCGACTTGGGCATAAGGTTACCATAAGCCAGCCC it was 0.922; in that of CGTTACGGGTCACTGACAGGTTATAGCATTTGGA, 3.93; in that of CGAGCTAGGTCATCCAGGACAGTGAATACATTGA, 3.85.

For CCTAGTTGGTCAAGTTCACACACGCTATAGGTAC, the PBM binding z-score was found to be 2.92. With CGTCCAAGGTCATAGGAGGTCAGTGTAGACAGAT, the PBM binding z-score was found to be 5.32. The same measure for CCTAGTTGGTCAGCAGGTCACACACCGGATATGA: 2.75; for CGTCCAAGGCCAGCAGGTCAGTGAAAGCGACGTG: 2.36. Sequence TCTATTATTTGATTAGGGCAACCGAAACAGCGGA registered a PBM binding z-score of 0.93.
